AI-2 QS modul: modulates the Vibrio harveyi AI-2 quorum sensing system; Vibrio harveyi JMH597 AI-2 luminescence/OD600 ratio, 9 h; stronger effect = lower value; strain lacks LuxN and CqsS sensors; 0 = neutral-control median; activity change, % at 7.5 µM; AID 2094; 300,000 compounds, 0.4% hits; in the data active = activity change below about -75%, passing the limit was not always enough; inconclusive = no clear call, values can overlap the other calls;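 also: luminescence divided by OD600 gain over 9 h not by final OD600 alone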
CHT allo act: human CHT allosteric activation. Q9GZV3. CHT-expressing cells, membrane potential dye, choline EC20; stronger effect = higher value; LV-AA mutant CHT in HEK293 cells. B-score at 10 µM. 310,000 compounds, 0.49% hits. AID 488977;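 active = initial fluorescence not abnormally high and integrated response B-score, plate-corrected, over 3 SD above library mean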
CHT inh: human CHT choline transport inhibition | Q9GZV3 | CHT-expressing cells, membrane potential dye, choline response; stronger effect = lower value | B-score at 10 µM | 310,000 compounds, 0.86% hits;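 active = B-score over 3 SD under the library average, and starting fluorescence ratio not unusually high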;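 also: choline stimulus applied at its EC90 after an EC20 pre-addition; B-score computed on integrated fluorescence ratio after choline addition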
ALR inh: human ALR oxidase inhibition via reduced H2O2; P55789; purified ALR, DTT oxidation, H2O2 HRP-luminol luminescence; inhibition, % (test concentration not listed); 290,000 compounds, 3.8% hits;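 active = mean replicate inhibition above about 79%, with every replicate also reaching it, limit read from the data; inconclusive = only one of the two criteria met; inactive = mean below limit and not every replicate reaching it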
PREPL inhibitor: human PREPL enzyme inhibition | Q4J6C6 | recombinant PREPL, fluorescence polarization activity-based probe | inhibition, % at 5.96 µM | 320,000 compounds, 0.68% hits; in the data active = inhibition above about 43%;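 also: 0% = enzyme with DMSO and 100% = wells lacking enzyme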
Target sequence (Q4J6C6 whole entry, looked up): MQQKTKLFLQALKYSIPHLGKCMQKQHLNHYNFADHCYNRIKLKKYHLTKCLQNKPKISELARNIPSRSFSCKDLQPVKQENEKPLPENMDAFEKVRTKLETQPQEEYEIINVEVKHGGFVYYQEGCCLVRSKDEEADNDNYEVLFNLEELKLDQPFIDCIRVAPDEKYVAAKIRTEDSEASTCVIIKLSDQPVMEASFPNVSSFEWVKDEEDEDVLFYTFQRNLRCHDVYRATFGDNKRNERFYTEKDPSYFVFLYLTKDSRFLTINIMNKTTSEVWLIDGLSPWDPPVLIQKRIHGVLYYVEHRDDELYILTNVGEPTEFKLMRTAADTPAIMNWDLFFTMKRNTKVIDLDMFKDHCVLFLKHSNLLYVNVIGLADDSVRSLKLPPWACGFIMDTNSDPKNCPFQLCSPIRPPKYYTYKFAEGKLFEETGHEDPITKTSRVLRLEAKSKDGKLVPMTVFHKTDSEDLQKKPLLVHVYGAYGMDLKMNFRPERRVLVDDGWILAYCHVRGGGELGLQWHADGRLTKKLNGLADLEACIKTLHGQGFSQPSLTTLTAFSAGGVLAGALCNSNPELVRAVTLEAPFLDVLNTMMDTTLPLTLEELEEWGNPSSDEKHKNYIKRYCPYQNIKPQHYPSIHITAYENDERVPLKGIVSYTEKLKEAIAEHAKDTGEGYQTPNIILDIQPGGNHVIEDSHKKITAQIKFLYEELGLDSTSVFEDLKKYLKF
The depositor's hits bear a star. In the library only some 5% were active in any assay of this set; here they are far more common.

For COc1cccc(NC(=O)CN(C2=NC3CS(=O)(=O)CC3S2)c2cccc(C)c2)c1 (centres undefined) the results were AI-2 QS modul 13.1, CHT allo act inactive, CHT inh inactive, ALR inh 98.4* and PREPL inhibitor 5.5.
For CC(C)[C@H](NC(=O)c1ccc(F)cc1)C(=O)N(C)Cc1cccs1 the results were ALR inh -0.3 and PREPL inhibitor 11.2.
COc1ccc(NC(=O)C(=O)NCC2CCCN2S(=O)(=O)c2cccs2)cc1 (centres undefined) was read as AI-2 QS modul 15.3, CHT allo act inactive, CHT inh inactive, ALR inh 2.8 and PREPL inhibitor 9.1.
COC(=O)c1ccc(N=Cc2c(C(F)(F)F)[nH][nH]c2=O)cc1 was read as AI-2 QS modul 0.2, CHT allo act inactive, CHT inh inactive, ALR inh -0.3 and PREPL inhibitor 2.7.
`COc1ccc(N(CC(C)C)S(=O)(=O)c2nnc(NC(=O)CC(C)C)s2)cc1` gave AI-2 QS modul -4.5, CHT allo act inactive, CHT inh inactive and ALR inh -8.5.
COc1ccc(N2CCN(C(=O)CCS(=O)(=O)c3ccc(C)cc3)CC2)cc1 was read as AI-2 QS modul 4.3, CHT allo act inactive, CHT inh inactive, ALR inh 87.8* and PREPL inhibitor 2.9.
Screening COCCN(C(=O)COC(=O)CSc1ccc2ccccc2c1)c1c(N)n(Cc2ccccc2)c(=O)[nH]c1=O returned AI-2 QS modul 12.6, CHT allo act inactive, CHT inh inactive, ALR inh 98.2* and PREPL inhibitor 2.3.
For Cc1ccccc1C(=O)Nc1sc(C)c(C)c1C(=O)c1ccccc1 the results were AI-2 QS modul 3.9, CHT allo act inactive, CHT inh inactive, ALR inh 3.9 and PREPL inhibitor -27.4.
Screening Cc1ccccc1OCC(=O)NCC(=O)OCC(=O)c1ccc([N+](=O)[O-])cc1 returned AI-2 QS modul 9.8, CHT allo act inactive, CHT inh inactive, ALR inh 96.6* and PREPL inhibitor 7.8.
`CCc1ccc(OCC(=O)NNC(=S)NC(=O)C2CCCCC2)c(Br)c1` gave AI-2 QS modul 101.3, CHT allo act inactive, CHT inh inactive, ALR inh 2.6 and PREPL inhibitor -1.4.
Screening Cc1occc1C(=O)Nc1cccc(Cl)c1Cl returned AI-2 QS modul -21.7, CHT allo act inactive, CHT inh inactive, ALR inh 3.2 and PREPL inhibitor -10.0.
Screening CCC(Cc1ccccc1)NS(=O)(=O)c1ccc2c(c1)NC(=O)C(C)S2 (centres undefined) returned AI-2 QS modul 19.5, CHT allo act inactive, CHT inh inactive, ALR inh -1.3 and PREPL inhibitor -13.7.
`Fc1ccccc1-c1ccc(/C=N/Nc2nc3ccccc3[nH]2)o1` gave AI-2 QS modul 32.4, CHT allo act inactive, CHT inh inactive, ALR inh 22.4 and PREPL inhibitor 40.7.
`CCc1nnc(NC(=O)CSc2nccn2-c2ccccc2)s1` gave AI-2 QS modul 29.1, CHT allo act inactive, CHT inh inactive, ALR inh -7.1 and PREPL inhibitor -7.6.
`CCc1ccc(OCCNC(=O)c2cccs2)cc1` gave AI-2 QS modul -78.9*, CHT allo act inactive, CHT inh inactive, ALR inh -3.2 and PREPL inhibitor 1.0.
Screening COc1ccc(C2=CSC3=NCCN23)cc1OC returned AI-2 QS modul 11.6, CHT allo act inactive, CHT inh inactive, ALR inh 95.9* and PREPL inhibitor 1.9.
For CCCS(=O)(=O)N1CCCC(C(=O)NCCN(CC)c2ccccc2)C1 (centres undefined) the results were AI-2 QS modul 12.9, CHT allo act inactive, CHT inh inactive, ALR inh 98.8* and PREPL inhibitor -0.2.
For O=C(CSCc1ccccc1Br)NC1CC1 the results were AI-2 QS modul 5.4, CHT allo act inactive, CHT inh inactive, ALR inh 97.7* and PREPL inhibitor 4.3.
Cc1ccc(S(=O)(=O)NC2CC(C)(C)NC(C)(C)C2)cc1C was read as CHT allo act inactive, CHT inh inactive, ALR inh 0.8 and PREPL inhibitor 4.5.
C=CCn1c(SCC(N)=O)nnc1-c1cc(Br)ccc1O was read as AI-2 QS modul 4.3, CHT allo act inactive, CHT inh inactive, ALR inh 97.1* and PREPL inhibitor 3.2.
Screening COc1ccc(-n2c(SCC(=O)Nc3ccccc3C)nc(O)c(Cc3ccccc3)c2=O)cc1 returned AI-2 QS modul 18.8, CHT allo act inactive, CHT inh inactive, ALR inh 88.3* and PREPL inhibitor 11.2.
